From PubChem BioAssay (EPA / NIEHS)
Calls of active or inactive are those of the source. Rule for the calls: active = hit-call score of the fitted dose curve at least 0.9, where 1 is the maximum; inactive = score below 0.9.

Experiment: ATG_CRE_CIS: Attagene CIS-FACTORIAL HepG2 Assay for human cAMP Responsive Element (CRE) binding protein 3 (AID 2282926)
Details: HepG2 CRE cis-reporter, Attagene multiplexed mRNA; actives raise or lower the signal
Procedure: ATG_CIS is a cell-based, multiplexed-readout assay that uses HepG2, a human liver cell line, with measurements taken at 24 hours after chemical dosing in a 24-well plate.ATG_CRE_CIS is one of 52 assay component(s) measured or calculated from the ATG_CIS assay. It is designed to make measurements of mRNA induction, a form of inducible reporter, as detected with fluorescence intensity signals by Reverse transcription polymerase chain reaction (RT-PCR) and Capillary electrophoresis technology.Data from the assay component ATG_CRE_CIS was analyzed into 1 assay endpoint. This assay endpoint, ATG_CRE_CIS, was analyzed with bidirectional fitting relative to DMSO as the negative control and baseline of activity. Using a type of inducible reporter, measures of mRNA for gain or loss-of-signal activity can be used to understand the reporter gene at the transcription factor-level as they relate to the gene CREB3. Furthermore, this assay endpoint can be referred to as a primary readout, because this assay has produced multiple assay endpoints where this one serves a reporter gene function. To generalize the intended target to other relatable targets, this assay endpoint is annotated to the dna binding intended target family, where the subfamily is basic leucine zipper.
Human liver HepG2 cells are transiently transfected with multiple reporter transcription units (MRTUs) in 6-well plates using FuGene 6 reagent (Roche; 3 ml FuGene/1 mg DNA). The MRTU constructs are regulated by a cis-regulating element (promoter). […] A major difference between the CIS and TRANS system is that in CIS activities of endogenous TFs are measured, whereas the TRANS assay evaluates changes in activities of exogenous, chimeric NR-Gal4 proteins. […] At the end of 24 hour incubation, total RNA was isolated using TriZol reagent (Invitrogen). The isolated RNA is then reverse-transcribed using oligo(dT) primer and Mo-MLV reverse transcriptase (Invitrogen) with DNAse I (Ambion) treatment for 30 min. The one-tenth of the produced cDNA was amplified by PCR using Taq DNA polymerase (Invitrogen) and two reporter sequence-specific primers. The PCR products were fluorescently labeled by primer extension with 6-arboxyfluorescein (6-FAM) 5'-labeled reporter sequence-specific primer (2 min at 95 C, 20 s at 68 C and 10 min at 72 C) and these products were digested with 5U of HpaI (New England Biolabs) for 2h at 37 C. The fragments were purified using Qiaquick PCR columns (Qiagen), analyzed on an ABI 3130xL genetic analyzer (Applied Biosystems) with peak positions identified by using a set of X-rhodamine (ROX)-labeled MapMarker1000 molecular weight standards (BioVentures). The raw capillary electrophoresis data was processed using Attagraph software (Attagene).

| SMILES | outcome | AC50 |
| --- | --- | --- |
| OC(CCl)CCl | inactive |  |
| O=C(N[C@H](CO)[C@H](O)c1ccc([N+](=O)[O-])cc1)C(Cl)Cl | inactive |  |
| c1ccc2cc3ccccc3cc2c1 | inactive |  |
| Cc1ccc(S(=O)(=O)NC(=O)NN2CCCCCC2)cc1 | inactive |  |
| OCC(CO)(CO)CO | inactive |  |
| COCc1nnc(-c2ccc[n+]([O-])c2)n1-c1c(Cl)c(Cl)cc2[nH]c(=O)c(=O)[nH]c12 | inactive |  |
| NC(=O)N1c2ccccc2C=Cc2ccccc21 | inactive |  |
| C=CCc1cc(S(=O)(=O)c2ccc(O)c(CC=C)c2)ccc1O | inactive |  |
| OCc1ccccc1 | inactive |  |
| CC(C)C(=O)Nc1ccc([N+](=O)[O-])c(C(F)(F)F)c1 | inactive |  |
| CC(=O)c1ccccc1 | inactive |  |
| O=C1CN(N=Cc2ccc([N+](=O)[O-])o2)C(=O)N1 | inactive |  |
| O=C(O)CO | inactive |  |
| CCN(CC)C(=S)SSC(=S)N(CC)CC |  | 76 µM (active) |
| C[C@]12C=CC(=O)C=C1CC[C@H]1[C@@H]3C[C@@H](O)[C@](O)(C(=O)CO)[C@@]3(C)C[C@H](O)[C@@]12F | inactive |  |
| O=S1(=O)CCCO1 | inactive |  |
| COc1cc2c(c(OC)c1OC)-c1ccc(OC)c(=O)cc1[C@@H](NC(C)=O)CC2 | inactive |  |
| OCCOCCOCCO | inactive |  |
| CCCCCCCCCC | inactive |  |
| CCOC(N)=O | inactive |  |

| SMILES | outcome | AC50 |
| --- | --- | --- |
| CCOc1ccc2[nH]cc(C(=O)NCc3ccccc3)c(=O)c2n1 | inactive |  |
| OC(O)(C(F)C(O)(O)C(F)(F)F)C(F)(F)F | inactive |  |
| Cc1nc(-c2ccccn2)ncc1C(=O)Nn1cc(C)c2cc(F)ccc21 | inactive |  |
| FC(F)(F)C(F)(F)C(F)(F)C(F)(F)C(F)(F)C(F)(F)I | inactive |  |
| CCCOc1ccc(S(=O)(=O)N2CCN(CC)CC2)cc1-c1nc2c(CC)n(Cc3ccccn3)nc2c(=O)[nH]1 | inactive |  |
| CCc1cccc(CC)c1N | inactive |  |
| CNC(C)=O | inactive |  |
| S=P(N1CC1)(N1CC1)N1CC1 | inactive |  |
| CCCCCCOC(=O)CC(CC(=O)OCCCCCC)(OC(=O)CCC)C(=O)OCCCCCC | inactive |  |
| c1ccc(C(O[C@@H]2CCCN(CCc3ccc4c(c3)OCO4)C2)c2ccccc2)cc1 | inactive |  |
| NC(N)=O | inactive |  |
| O=C(NO)C1(NS(=O)(=O)c2ccc(Oc3ccc(F)cc3)cc2)CCOCC1 | inactive |  |
| COc1cc(C(C)C)c2c(c1)S(=O)(=O)N(COc1cc(=O)n3cccc(OCCN4CCCCC4)c3n1)C2=O |  | 3.96 µM (active) |
| OCc1c[nH]c2ccccc12 | inactive |  |
| CCCCC(CC)C(=O)OCCOCCOCCOC(=O)C(CC)CCCC (stereo not given) | inactive |  |
| Cc1nccn1-c1ccc(Sc2cccc(C3(C(N)=O)CCOCC3)c2)cc1 |  | 1.67 µM (active) |
| CC[C@H](C)C(=O)O[C@H]1C[C@H](O)C=C2C=C[C@H](C)[C@H](CC[C@@H](O)C[C@@H](O)CC(=O)O)[C@H]21 | inactive |  |
| O=C(O)c1cccc(C(=O)O)c1 | inactive |  |
| CCCCCCCCCCCCCCO | inactive |  |
| OC[C@H]1O[C@@H]2O[C@H]3[C@H](O)[C@@H](O)[C@@H](O[C@H]4[C@H](O)[C@@H](O)[C@@H](O[C@H]5[C@H](O)[C@@H](O)[C@@H](O[C@H]6[C@H](O)[C@@H](O)[C@@H](O[C@H]7[C@H](O)[C@@H](O)[C@@H](O[C@H]1[C@H](O)[C@H]2O)O[C@@H]7CO)O[C@@H]6CO)O[C@@H]5CO)O[C@@H]4CO)O[C@@H]3CO | inactive |  |
